Drawing on ChEMBL document CHEMBL4513216, “Probing the Open Global Health Chemical Diversity Library for Multistage-Active Starting Points for Next-Generation Antimalarials” (ACS Infect Dis, 2020), this text covers INHIBITION for 109 compounds.

The structures appear in SMILES notation. In all, about 69,000 compounds went through this assay and about 8,600 (12%) showed an effect of 50% or more. For the sample, strong results were picked, then their nearest neighbours and some compounds at random.

This test concerns Plasmodium berghei. Nature of the test: Screen against P. berghei liver stage (PbLuc), transformed with Luciferase, at 10uM. In kind it is functional, HepG2. The note with it: tested at 10 uM.
Turning to `Cc1ccoc1C(=O)N1C[C@@H](OCC2CC2)[C@H]2OCCC[C@H]21`, the INHIBITION came out at 55.2%. As for `CC(C)(CNC(=O)C1CCCN(C(N)=O)C1)c1cccc(Cl)c1` (centres undefined), the INHIBITION worked out at 21.5%. In the case of `Cc1cnc(N2CCC[C@@H]3CN(S(C)(=O)=O)C[C@@H]32)nc1`, the INHIBITION was determined as 29.8%.

`CC(NC(=O)c1cccs1)C(=O)NS(=O)(=O)Cc1ccc(C#N)cc1` (centres undefined): the INHIBITION was determined as 53.3%. With `c1cncc(CN2CCCn3nnc(COCC4CC4)c3C2)c1`, the INHIBITION worked out at 64.7%.

For `COc1cccc(CN(C)S(=O)(=O)N2CCOCC2)c1`, the INHIBITION is 34.7%. The result for `CCc1oc(C(=O)N2CC[C@@H]3CC[C@H](C2)N3)cc1CN(CC)CC` reads 29.4%; that for `Cc1ccc2c(c1)OCCN2C(=O)c1ccc(=O)n(C)c1`, 8.48%.

For the compound `Cc1cc(NCc2ccccc2CN2CCCCC2)n2ncnc2n1`, the INHIBITION was determined as 54.4%. For `COC(=O)c1cc(NCc2cscn2)ccc1C` the value was 11.9%; for `Cc1ccc(C)c(CSc2nnc([C@@H](N)C(C)C)o2)c1`, 34.5%.

For `CC(C)N1CCC(c2ccnc3c(C(=O)N4CCCC4)ncn23)CC1`, the INHIBITION was determined as 60%.

With `Cc1oc(C(=O)O)cc1S(=O)(=O)Nc1cc(Br)ccc1F`, the INHIBITION is -0.96%. The result for `O=C(Cc1cccnc1)N1CCCC2(CCN(C3CCOCC3)C2)C1` (centres undefined) reads -62.2%; that for `N#Cc1ccc(OCC(O)CN2CCC(c3ccn[nH]3)CC2)cc1` (centres undefined), 7.08%; that for `Cn1nc(C2CCNC2)c2c(C(=O)NC3CC3)cc(C3CC3)nc21` (centres undefined), 45.8%. For `CCn1c(=O)c2sccc2n(CC(=O)Nc2cccc(Cl)c2)c1=O` the value was 33.3%; for `CCOc1cc(CN(C)CC(=O)O)ccc1OC(F)F`, 21%. The result for `Cc1nn(C)cc1CN(C)C(=O)c1ccccn1` reads 8.7%; that for `Cc1nc([C@H]2C[C@@H]3CCN(Cc4scnc4C)C[C@H]3O2)no1`, 88%; that for `CCC(=O)N1CCCC1c1nc(N(C)C)ncc1-c1ccc(Cl)cc1` (centres undefined), 50.8%. On to `CC(=O)N1CCN(C(=O)c2sc(-c3ccccc3F)nc2C)CC1`, for which the INHIBITION is -10.8%. On to `CCN1Cc2ccccc2CC2(CCN(CC3CCC3)CC2)C1=O`, for which the INHIBITION was 36.5%. Regarding `O=C(O)c1cc(S(=O)(=O)N2CCOc3ccccc32)ccc1Br`, the INHIBITION is listed as 2.7%. For `O=C(c1ncccn1)N1CCC[C@]2(C[C@H](OCC3CC3)CO2)C1` the value was 40.4%; for `Cc1nn(C)c(C)c1S(=O)(=O)N(C)Cc1nn(C)c(Cl)c1Cl`, 54.5%; for `CC(NC(=O)Nc1cccnc1N1CCCC1)c1ccccn1` (centres undefined), -17.9%. Turning to `CCN(Cc1nc(COC)no1)Cc1cc2ccc(F)cc2[nH]c1=O`, the INHIBITION came out at 0.546%.

Regarding `O=C(c1ncccc1O)N1CCN(Cc2ccco2)C(CCO)C1` (centres undefined), the INHIBITION is given as 17%. Regarding `N#Cc1ccc(CN(CC(N)=O)Cc2cccc(F)c2)cc1`, the INHIBITION came to 17.1%. `CC(C)c1nc(CN2CCN(C(C)c3nc(C4CC4)no3)CC2)no1` (centres undefined): the INHIBITION was found to be 13.5%. For `O=C(NS(=O)(=O)c1ccc(C2CCCCC2)cc1)C1COCCO1` (centres undefined) the value was 46.4%; for `CNC(=O)[C@H]1C[C@@H]2CN(C(=O)c3occc3C)C[C@@H]2N1S(C)(=O)=O`, -0.371%. For `Cc1cc(C2CCC2)nc(N2CCC3(CCNC(=O)CC3)CC2)n1` the value was -32.5%; for `O=C(NC1CC1)[C@@H]1CCO[C@@H]2CCN(C3CCOCC3)C[C@H]21`, -48.2%. The result for `O=C(Cc1cccc(F)c1)N1CCN2C[C@H](Oc3cncnc3)C[C@H]2C1` reads 39.4%; that for `CN1CC(=O)N(c2ccsc2)CC12CCN(Cc1cnn(C)c1)C2` (centres undefined), -13%; that for `Cc1cc(C)c(CNC(=O)NCc2ccncc2)c(=O)[nH]1`, 37.9%. Take `O=C(c1ccc2c(c1)[nH]c(=O)n2C1CCCC1)N1CC(O)C1`: the INHIBITION came to 44.3%. As for `c1coc(-c2nc(CNC3CCC4(CCNCC4)CC3)no2)c1`, the INHIBITION was 33.1%.

In the case of `OC(CN1CCN(Cc2ccccc2)CC1)C1CC1` (centres undefined), the INHIBITION is on record as -20.5%. As for `CC(=O)N1CCC2(CC1)CC(NS(C)(=O)=O)c1ccccc1O2` (centres undefined), the INHIBITION came out at 25.9%. Regarding `CCc1ncc(CN2CCC(O)(c3ccccc3F)CC2)cn1`, the INHIBITION is listed as 18.2%.

In the case of `c1ccc(OCCN2CCCCC2Cn2cncn2)cc1` (centres undefined), the INHIBITION amounted to 40.9%. For `COc1ccc2c(c1)CCCN(C(C)C(=O)NC(N)=O)C2` (centres undefined) the value was 1.79%; for `O=C(O)c1cc(S(=O)(=O)Nc2cc(Cl)ccc2F)cc2c1OCCO2`, 27.6%. The result for `Cc1cc(N2CCOC(C)(C(=O)N(C)C)C2)ncn1` (centres undefined) reads 37.8%; that for `CCN(CC)c1ncccc1CNCc1ccc(Cl)s1`, 49.4%; that for `CS(=O)(=O)c1ccccc1C(=O)NCCCN1CCc2ccccc2C1`, 52.1%. Regarding `Cc1cc(CN(CC(N)=O)CC(C)C)on1`, the INHIBITION is given as 43.2%.

Consider `Cc1ccccc1C(NC(=O)NCC1(O)CCC1)C1CC1` (centres undefined), for which the INHIBITION is recorded as -15.9%. With `Nc1nc2c(c(N3CCC(CCn4cccn4)CC3)n1)CCNCC2`, the INHIBITION was 31.4%.

On to `Cn1ccnc1C(O)c1ccccc1N1CCN(CC2CCCC2)CC1` (centres undefined), for which the INHIBITION was 13%. For `CCCNC(=O)c1nn(CC)cc1NC(=O)c1c(C)nn(C)c1C` the value was -4.56%; for `Cc1ccn2c(F)c(C(=O)N3CCC4(CCCN(C)C4=O)C3)nc2c1` (centres undefined), 3.69%; for `O=C1OCCN1CC(=O)N1C[C@@H]2CC[C@H]1CN(C(=O)c1cccnc1)C2`, 29.6%. For the compound `CC1N(CC2CC2)C(=O)COC12CCN(C(=O)c1cccs1)CC2` (centres undefined), the INHIBITION stood at 74.8%. The result for `Cc1ncc2c(n1)CN(CC(=O)Nc1ccc(Cl)cn1)CC2` reads 46.2%. Regarding `Cn1cc(N2CCC3(CCN(S(=O)(=O)C4CC4)C3)C2=O)cn1` (centres undefined), the INHIBITION is 15.1%. With `CC(C)CC(=O)Nc1cccc(CNCc2cccs2)c1`, the INHIBITION is on record as 52.1%.

For the compound `CCOCC(=O)N1CCCC2(CCN(c3ccccc3)C2=O)C1` (centres undefined), the INHIBITION is 33.4%. The result for `Cn1nccc1-c1ncc2c(c1C(=O)O)CCN(Cc1ccccc1)C2` reads 58.7%; that for `Cc1cc(NC(=O)C(C)Cn2cc(Br)cn2)no1` (centres undefined), 67.1%. In the case of `O=C(NCC1CCOCC1)c1cc(-c2cccnc2)c2cnccc2n1`, the INHIBITION was -4.87%. On to `CC(=O)N1CCn2c(nnc2C2CCCCN2C(C)=O)C1` (centres undefined), for which the INHIBITION was -55%.

As to `COc1ccc(C)cc1CN(C)CCCNS(C)(=O)=O`, the INHIBITION was 23%. With `CN(CCN1CCOCC1)S(=O)(=O)CC1CCCC1`, the INHIBITION was 38.7%.

On to `COc1ccccc1C(=O)NCC(c1cccn1C)N1CCOCC1` (centres undefined), for which the INHIBITION came out at 44.9%. As for `Cc1cc(C(F)(F)F)nn1CC(C)C(=O)Nc1ccccn1` (centres undefined), the INHIBITION was -22.2%.

As for `COc1ccc(OCC2CCCN(Cc3ccncc3)C2)cc1` (centres undefined), the INHIBITION was 46.3%. With `CC(C)c1noc(CN2CCN(C(=O)c3cc(Cl)ccc3F)CC2)n1`, the INHIBITION is recorded as -17%. As for `CN(C)C(=O)n1c(C(=O)NC(C)(C)CO)cc2c1c1ccccc1n2C`, the INHIBITION is listed as -24.9%.

For the compound `O=C(NCc1ccco1)[C@@H]1CCO[C@@H]2CCN(c3ncccn3)C[C@H]21`, the INHIBITION is listed as 17.1%. Turning to `c1cc(CN2CCCC2)cc(-n2ccnc2-c2ccncc2)c1`, the INHIBITION came out at 22.7%. For `C[C@@H](CO)Nc1cc(-c2cn[nH]c2)ncn1` the value was 20.4%. For `O=C1NC2(Cc3ccccc31)CN(CC1CCNCC1)C2` the value was 26.7%; for `O=C(NCc1ccnc(C2CCCOC2)n1)c1cccs1` (centres undefined), 33.5%; for `CC(=O)c1cccc(CN2CCCC23CCN(c2ccccn2)CC3)c1`, 19.8%. On to `COc1cccc(CN2CCN(c3noc(C(C)C)n3)CC2)c1F`, for which the INHIBITION is listed as -21.8%. The result for `Fc1ccc(CN2CCCn3nnc(COCC4CC4)c3C2)cc1` reads 46.6%; that for `CCC(CNC(=O)c1c(C)nn(C)c1OC)Oc1ccccc1` (centres undefined), 73.5%. For `CN(C)C(=O)[C@H]1CCS(=O)(=O)[C@@H]2CN(c3ncccn3)C[C@H]12` the value was 61.1%. On to `Clc1cccc2c1CCN(Cc1nc(CC3CC3)no1)C2`, for which the INHIBITION amounted to 50.5%.

As for `CCOc1c(Br)cc(C2c3c(n[nH]c3C)N=C3COC(=O)C32)cc1OC` (centres undefined), the INHIBITION turned out to be 72.4%.

Regarding `CC(C)C(CNCc1cccc2c1OCO2)N1CCOCC1` (centres undefined), the INHIBITION is recorded as 24.8%.

As to `COCCN1C[C@@H]2CC[C@H]1CN(Cc1nc3ccccc3n1C)C2`, the INHIBITION was -35%. The result for `CN1CCN(c2ccccc2CNC(=O)Cc2ccccc2F)CC1` reads 14.3%; that for `CNC(=O)NCC1CCC2(CCN(C(=O)c3ccccn3)CC2)CO1` (centres undefined), 35.8%.

For the compound `CN(C)c1cc(CNC(=O)c2cn(-c3ccc(F)cc3)nn2)ccn1`, the INHIBITION was found to be 70.6%.

As for `CC1(C(=O)NC2CCCC2)CCCN(c2ncccn2)C1` (centres undefined), the INHIBITION turned out to be 0.301%. For `OC1(CN2CCC(Oc3cccc(C(F)(F)F)c3)CC2)CNCCOC1` (centres undefined), the INHIBITION is given as 37.1%.

For `CC(C)n1nc2c(cc1=O)CN(CCCN1CCCC1=O)CC2`, the INHIBITION was 11.9%. As to `Cc1ncc(CN(C)C2CCCN(c3cccnn3)C2)s1` (centres undefined), the INHIBITION was 58.3%. The result for `CN(C)C(=O)c1ccc(C2CCCNC2)nc1` (centres undefined) reads 12.3%; that for `CC(C)(C)CC(=O)NCC1CCCS1` (centres undefined), 43.4%. With `COc1ccccc1CCNC(=O)CC1(Cn2cnnn2)CCCCC1`, the INHIBITION was 48.2%. For `CCn1c(C2CCCN(Cc3cc(C)cc(C)c3)C2)nn(C)c1=O` (centres undefined) the value was -17.8%; for `CCOc1ccc(C(F)(F)F)cc1NCc1cc(C)on1`, 64.7%.

In the case of `O=C(NCCc1cc2nc(-c3ccncc3)ccn2n1)C1CC1`, the INHIBITION was found to be 23.6%. The result for `COC(=O)c1cccc(C(=O)N(C)Cc2cccc(O)c2)c1` reads 7.44%. Take `COc1ccccc1OCCCN1CC=C(c2cnn(C)c2)CC1`: the INHIBITION is 30.1%. The result for `Cn1cc(C2=CCN(CCC(=O)NCc3ccc(Cl)cc3)CC2)cn1` reads 33.7%.

On to `COc1c(CNCc2ccc(S(C)(=O)=O)cc2)c(C)nn1C`, for which the INHIBITION is -31.8%. For `COCC(=O)N1CCO[C@H]2[C@H](OC)CC[C@@H]21` the value was 50%; for `CC(=O)N1CCN(CCOc2ccc(F)cc2)CC(C(N)=O)C1` (centres undefined), 12.3%; for `CN1CCC2(CCCN(S(=O)(=O)c3ccc(-c4cnco4)s3)C2)C1` (centres undefined), 37.3%.

On to `O=C1NCC[C@]12CN(CC1CCOCC1)C[C@H]2c1ccccc1`, for which the INHIBITION was determined as 29.5%.

`O=C(O)c1ccc(=O)n(CC(c2ccc(F)cc2)N2CCCCCC2)c1` (centres undefined): the INHIBITION is 14.65%. As for `CCc1ccc2c(C3CN(CC4CCC4)C3)ncn2c1`, the INHIBITION is listed as 27.5%.
